From ChEMBL document CHEMBL1961873, “Compounds: GSK PKIS; Assays: Nanosyn kinase panel” (2012)

Key:
[1] = molecular target: T1, Inhibitor of nuclear factor kappa-B kinase subunit epsilon (Homo sapiens) (UniProt Q14164); details: at 1 µM;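 further: reported values are averaged percent inhibition figures against human IKKε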
T1 sequence (whole entry): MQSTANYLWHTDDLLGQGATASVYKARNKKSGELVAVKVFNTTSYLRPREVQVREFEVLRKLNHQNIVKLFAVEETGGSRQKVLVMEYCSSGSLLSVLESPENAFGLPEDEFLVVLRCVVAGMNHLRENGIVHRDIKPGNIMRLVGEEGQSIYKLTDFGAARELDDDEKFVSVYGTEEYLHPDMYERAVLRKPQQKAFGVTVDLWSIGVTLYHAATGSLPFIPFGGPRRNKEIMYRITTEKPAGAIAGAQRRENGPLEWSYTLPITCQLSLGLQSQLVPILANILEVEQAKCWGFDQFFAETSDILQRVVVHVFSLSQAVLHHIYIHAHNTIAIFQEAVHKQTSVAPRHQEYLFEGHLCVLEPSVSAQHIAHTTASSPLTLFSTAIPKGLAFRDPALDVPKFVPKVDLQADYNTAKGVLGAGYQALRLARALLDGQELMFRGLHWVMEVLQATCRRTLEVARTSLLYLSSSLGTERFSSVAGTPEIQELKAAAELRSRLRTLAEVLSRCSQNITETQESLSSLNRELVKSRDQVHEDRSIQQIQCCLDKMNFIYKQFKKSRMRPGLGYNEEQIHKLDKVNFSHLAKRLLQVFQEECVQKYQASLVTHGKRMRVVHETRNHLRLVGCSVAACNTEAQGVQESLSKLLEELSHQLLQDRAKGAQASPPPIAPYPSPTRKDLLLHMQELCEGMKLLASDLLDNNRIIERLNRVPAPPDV

[2] = molecular target: T2, Serine/threonine-protein kinase Nek1 (Homo sapiens) (UniProt Q96PY6); details: at 0.1 µM
T2 sequence (whole entry): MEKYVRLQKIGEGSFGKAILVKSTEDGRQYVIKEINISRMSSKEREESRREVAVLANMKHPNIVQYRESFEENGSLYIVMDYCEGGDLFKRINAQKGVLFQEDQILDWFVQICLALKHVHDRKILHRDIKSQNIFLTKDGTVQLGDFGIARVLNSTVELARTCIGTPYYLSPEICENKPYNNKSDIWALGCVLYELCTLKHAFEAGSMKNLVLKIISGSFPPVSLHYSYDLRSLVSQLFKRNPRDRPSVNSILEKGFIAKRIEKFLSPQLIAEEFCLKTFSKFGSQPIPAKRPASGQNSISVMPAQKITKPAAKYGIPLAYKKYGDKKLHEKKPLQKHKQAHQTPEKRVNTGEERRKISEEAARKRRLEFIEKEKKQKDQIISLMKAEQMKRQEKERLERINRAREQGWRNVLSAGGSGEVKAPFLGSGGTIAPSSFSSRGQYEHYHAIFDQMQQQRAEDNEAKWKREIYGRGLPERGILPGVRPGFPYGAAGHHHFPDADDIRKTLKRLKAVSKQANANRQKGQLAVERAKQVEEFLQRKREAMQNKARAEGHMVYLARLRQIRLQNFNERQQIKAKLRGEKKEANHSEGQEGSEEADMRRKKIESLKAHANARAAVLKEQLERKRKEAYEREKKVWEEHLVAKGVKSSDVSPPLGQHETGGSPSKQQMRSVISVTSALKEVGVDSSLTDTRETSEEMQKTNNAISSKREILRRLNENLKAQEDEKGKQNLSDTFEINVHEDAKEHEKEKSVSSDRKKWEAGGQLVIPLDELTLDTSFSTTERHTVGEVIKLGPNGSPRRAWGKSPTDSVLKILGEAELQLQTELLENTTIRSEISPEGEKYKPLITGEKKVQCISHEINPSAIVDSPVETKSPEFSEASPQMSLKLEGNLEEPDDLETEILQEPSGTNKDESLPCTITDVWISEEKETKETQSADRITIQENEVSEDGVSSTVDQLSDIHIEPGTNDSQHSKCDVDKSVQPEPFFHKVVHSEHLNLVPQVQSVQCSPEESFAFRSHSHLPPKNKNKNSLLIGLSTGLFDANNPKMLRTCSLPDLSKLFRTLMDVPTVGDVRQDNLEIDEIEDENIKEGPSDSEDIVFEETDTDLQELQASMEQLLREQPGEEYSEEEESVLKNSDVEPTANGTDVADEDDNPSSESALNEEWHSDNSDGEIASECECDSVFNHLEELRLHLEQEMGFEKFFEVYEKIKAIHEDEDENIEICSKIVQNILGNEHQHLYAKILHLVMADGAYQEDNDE

[3] = molecular target: T2, Serine/threonine-protein kinase Nek1 (Homo sapiens); details: at 1 µM
[4] = molecular target: T3, Serine/threonine-protein kinase Nek2 (Homo sapiens) (UniProt P51955); details: at 0.1 µM
T3 sequence (whole entry): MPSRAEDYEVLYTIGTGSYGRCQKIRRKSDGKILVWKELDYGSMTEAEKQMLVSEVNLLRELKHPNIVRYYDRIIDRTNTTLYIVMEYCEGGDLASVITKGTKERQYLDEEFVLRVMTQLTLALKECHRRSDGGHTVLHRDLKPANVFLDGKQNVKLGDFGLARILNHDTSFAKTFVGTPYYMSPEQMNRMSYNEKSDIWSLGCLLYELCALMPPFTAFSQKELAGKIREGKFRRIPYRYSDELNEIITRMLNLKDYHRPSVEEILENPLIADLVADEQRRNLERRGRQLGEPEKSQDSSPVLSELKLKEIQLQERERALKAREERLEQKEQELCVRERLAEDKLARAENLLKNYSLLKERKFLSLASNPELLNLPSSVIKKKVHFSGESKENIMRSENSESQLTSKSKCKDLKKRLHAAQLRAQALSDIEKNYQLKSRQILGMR

[5] = molecular target: T3, Serine/threonine-protein kinase Nek2 (Homo sapiens); details: at 1 µM
[6] = molecular target: Serine/threonine-protein kinase Nek6 (Homo sapiens) (UniProt Q9HC98); details: at 0.1 µM
[7] = molecular target: Serine/threonine-protein kinase Nek6 (Homo sapiens) (UniProt Q9HC98); details: at 1 µM
[8] = molecular target: Serine/threonine-protein kinase Nek7 (Homo sapiens) (UniProt Q8TDX7); details: at 0.1 µM
[9] = molecular target: Serine/threonine-protein kinase Nek7 (Homo sapiens) (UniProt Q8TDX7); details: at 1 µM
[10] = molecular target: T4, Serine/threonine-protein kinase Nek9 (Homo sapiens) (UniProt Q8TD19); details: at 0.1 µM
T4 sequence (whole entry): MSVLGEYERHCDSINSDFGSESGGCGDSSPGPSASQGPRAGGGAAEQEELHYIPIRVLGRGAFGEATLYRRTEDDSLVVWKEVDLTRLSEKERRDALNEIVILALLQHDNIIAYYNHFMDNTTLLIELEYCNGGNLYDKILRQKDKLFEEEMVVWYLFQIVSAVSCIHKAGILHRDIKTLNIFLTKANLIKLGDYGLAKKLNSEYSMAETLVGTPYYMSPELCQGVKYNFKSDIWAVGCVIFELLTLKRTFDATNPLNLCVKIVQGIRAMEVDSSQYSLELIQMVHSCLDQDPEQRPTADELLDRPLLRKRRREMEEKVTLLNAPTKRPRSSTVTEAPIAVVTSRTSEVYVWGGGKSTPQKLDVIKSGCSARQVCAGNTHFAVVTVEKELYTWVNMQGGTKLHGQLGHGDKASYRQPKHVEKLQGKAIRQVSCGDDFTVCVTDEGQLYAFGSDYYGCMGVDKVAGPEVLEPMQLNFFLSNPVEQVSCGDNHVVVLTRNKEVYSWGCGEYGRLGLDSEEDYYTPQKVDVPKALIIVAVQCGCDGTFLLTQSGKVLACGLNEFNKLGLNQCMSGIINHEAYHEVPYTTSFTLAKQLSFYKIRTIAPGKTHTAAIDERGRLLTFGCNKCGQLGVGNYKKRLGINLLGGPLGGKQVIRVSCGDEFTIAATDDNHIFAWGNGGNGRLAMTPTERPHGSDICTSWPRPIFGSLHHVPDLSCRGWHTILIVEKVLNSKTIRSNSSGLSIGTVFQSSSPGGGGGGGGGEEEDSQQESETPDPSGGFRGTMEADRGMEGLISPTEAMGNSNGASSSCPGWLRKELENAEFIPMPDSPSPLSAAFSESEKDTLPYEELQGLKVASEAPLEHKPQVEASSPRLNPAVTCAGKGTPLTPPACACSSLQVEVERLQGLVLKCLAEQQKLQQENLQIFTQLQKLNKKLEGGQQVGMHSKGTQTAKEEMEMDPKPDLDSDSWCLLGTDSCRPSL

[11] = molecular target: T4, Serine/threonine-protein kinase Nek9 (Homo sapiens); details: at 1 µM
[12] = molecular target: Serine/threonine-protein kinase PLK1 (Homo sapiens) (UniProt P53350); details: at 0.1 µM
[13] = molecular target: Serine/threonine-protein kinase PLK1 (Homo sapiens) (UniProt P53350); details: at 1 µM
[14] = molecular target: T5, Dual specificity protein kinase TTK (Homo sapiens) (UniProt P33981); details: at 0.1 µM
T5 sequence (whole entry): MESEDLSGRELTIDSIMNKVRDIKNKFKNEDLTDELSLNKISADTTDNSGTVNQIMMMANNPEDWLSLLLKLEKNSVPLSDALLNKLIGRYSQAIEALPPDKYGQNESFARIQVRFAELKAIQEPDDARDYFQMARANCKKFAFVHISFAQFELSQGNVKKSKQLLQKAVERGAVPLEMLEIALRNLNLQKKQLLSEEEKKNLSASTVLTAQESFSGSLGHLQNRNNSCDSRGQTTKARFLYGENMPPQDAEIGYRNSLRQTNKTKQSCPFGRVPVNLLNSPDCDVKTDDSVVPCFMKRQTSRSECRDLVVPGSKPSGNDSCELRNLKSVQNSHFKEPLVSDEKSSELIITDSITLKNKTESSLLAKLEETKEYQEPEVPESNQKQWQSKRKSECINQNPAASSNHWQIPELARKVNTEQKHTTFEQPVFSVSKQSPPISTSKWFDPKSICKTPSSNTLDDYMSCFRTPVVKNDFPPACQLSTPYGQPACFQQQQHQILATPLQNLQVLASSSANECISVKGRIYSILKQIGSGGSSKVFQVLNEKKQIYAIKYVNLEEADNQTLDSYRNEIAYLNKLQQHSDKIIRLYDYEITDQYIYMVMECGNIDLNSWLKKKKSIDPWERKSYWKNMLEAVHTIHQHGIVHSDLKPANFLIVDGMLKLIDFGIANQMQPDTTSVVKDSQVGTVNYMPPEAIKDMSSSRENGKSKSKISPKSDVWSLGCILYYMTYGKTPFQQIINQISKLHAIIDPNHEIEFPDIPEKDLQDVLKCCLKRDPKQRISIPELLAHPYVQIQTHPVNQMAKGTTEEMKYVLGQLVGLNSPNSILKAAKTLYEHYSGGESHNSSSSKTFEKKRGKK

[15] = system: T6, Receptor-type tyrosine-protein kinase FLT3 (Homo sapiens), P36888 [D835Y]; details: at 1 µM
T6 sequence (whole entry): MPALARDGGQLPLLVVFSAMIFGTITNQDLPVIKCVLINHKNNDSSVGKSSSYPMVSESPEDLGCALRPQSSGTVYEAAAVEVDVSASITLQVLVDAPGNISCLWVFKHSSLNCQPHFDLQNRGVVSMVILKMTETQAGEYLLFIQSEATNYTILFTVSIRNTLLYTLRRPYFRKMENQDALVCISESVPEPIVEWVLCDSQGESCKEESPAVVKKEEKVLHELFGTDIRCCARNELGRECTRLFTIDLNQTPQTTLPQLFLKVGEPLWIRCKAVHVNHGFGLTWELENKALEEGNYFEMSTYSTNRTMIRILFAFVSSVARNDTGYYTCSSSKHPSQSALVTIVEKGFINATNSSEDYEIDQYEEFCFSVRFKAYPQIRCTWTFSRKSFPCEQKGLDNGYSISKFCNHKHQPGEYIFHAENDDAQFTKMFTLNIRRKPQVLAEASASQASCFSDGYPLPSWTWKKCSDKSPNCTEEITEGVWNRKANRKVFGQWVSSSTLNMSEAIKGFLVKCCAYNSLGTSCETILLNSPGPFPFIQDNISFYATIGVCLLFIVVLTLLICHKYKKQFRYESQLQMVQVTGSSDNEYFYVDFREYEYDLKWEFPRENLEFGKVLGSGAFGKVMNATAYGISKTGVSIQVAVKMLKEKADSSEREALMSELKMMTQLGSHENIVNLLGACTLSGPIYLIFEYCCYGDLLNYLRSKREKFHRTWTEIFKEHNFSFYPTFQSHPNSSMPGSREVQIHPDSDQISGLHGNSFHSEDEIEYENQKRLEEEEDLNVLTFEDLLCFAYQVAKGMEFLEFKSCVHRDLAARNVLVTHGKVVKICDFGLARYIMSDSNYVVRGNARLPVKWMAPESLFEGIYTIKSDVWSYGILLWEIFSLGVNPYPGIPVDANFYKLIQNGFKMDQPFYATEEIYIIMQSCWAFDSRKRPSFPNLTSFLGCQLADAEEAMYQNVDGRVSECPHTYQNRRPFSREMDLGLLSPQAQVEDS

[16] = molecular target: Vascular endothelial growth factor receptor 3 (Homo sapiens) (UniProt P35916); details: at 0.1 µM
[17] = molecular target: Vascular endothelial growth factor receptor 3 (Homo sapiens) (UniProt P35916); details: at 1 µM
[18] = molecular target: Macrophage colony-stimulating factor 1 receptor (Homo sapiens) (UniProt P07333); details: at 0.1 µM
[19] = molecular target: Macrophage colony-stimulating factor 1 receptor (Homo sapiens) (UniProt P07333); details: at 1 µM
[20] = molecular target: Tyrosine-protein kinase Fyn (Homo sapiens) (UniProt P06241); details: at 0.1 µM
Tyrosine-protein kinase Fyn (Homo sapiens), sequence (P06241 2-537 limits assumed): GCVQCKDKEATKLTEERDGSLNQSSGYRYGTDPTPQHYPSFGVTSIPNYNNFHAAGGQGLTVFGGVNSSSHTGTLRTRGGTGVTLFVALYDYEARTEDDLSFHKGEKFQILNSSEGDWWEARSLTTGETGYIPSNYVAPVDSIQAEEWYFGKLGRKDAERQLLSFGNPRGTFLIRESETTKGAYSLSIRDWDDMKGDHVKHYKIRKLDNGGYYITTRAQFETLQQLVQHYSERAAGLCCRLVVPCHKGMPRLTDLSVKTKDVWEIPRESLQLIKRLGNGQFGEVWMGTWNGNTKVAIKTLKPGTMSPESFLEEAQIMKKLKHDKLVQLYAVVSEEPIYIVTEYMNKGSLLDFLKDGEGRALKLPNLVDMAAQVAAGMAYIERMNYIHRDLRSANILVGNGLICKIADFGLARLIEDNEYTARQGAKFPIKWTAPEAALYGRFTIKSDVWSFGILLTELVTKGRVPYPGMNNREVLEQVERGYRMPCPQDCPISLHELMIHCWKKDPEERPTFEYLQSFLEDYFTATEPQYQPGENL

Vascular endothelial growth factor receptor 3 (Homo sapiens), sequence (P35916 whole entry): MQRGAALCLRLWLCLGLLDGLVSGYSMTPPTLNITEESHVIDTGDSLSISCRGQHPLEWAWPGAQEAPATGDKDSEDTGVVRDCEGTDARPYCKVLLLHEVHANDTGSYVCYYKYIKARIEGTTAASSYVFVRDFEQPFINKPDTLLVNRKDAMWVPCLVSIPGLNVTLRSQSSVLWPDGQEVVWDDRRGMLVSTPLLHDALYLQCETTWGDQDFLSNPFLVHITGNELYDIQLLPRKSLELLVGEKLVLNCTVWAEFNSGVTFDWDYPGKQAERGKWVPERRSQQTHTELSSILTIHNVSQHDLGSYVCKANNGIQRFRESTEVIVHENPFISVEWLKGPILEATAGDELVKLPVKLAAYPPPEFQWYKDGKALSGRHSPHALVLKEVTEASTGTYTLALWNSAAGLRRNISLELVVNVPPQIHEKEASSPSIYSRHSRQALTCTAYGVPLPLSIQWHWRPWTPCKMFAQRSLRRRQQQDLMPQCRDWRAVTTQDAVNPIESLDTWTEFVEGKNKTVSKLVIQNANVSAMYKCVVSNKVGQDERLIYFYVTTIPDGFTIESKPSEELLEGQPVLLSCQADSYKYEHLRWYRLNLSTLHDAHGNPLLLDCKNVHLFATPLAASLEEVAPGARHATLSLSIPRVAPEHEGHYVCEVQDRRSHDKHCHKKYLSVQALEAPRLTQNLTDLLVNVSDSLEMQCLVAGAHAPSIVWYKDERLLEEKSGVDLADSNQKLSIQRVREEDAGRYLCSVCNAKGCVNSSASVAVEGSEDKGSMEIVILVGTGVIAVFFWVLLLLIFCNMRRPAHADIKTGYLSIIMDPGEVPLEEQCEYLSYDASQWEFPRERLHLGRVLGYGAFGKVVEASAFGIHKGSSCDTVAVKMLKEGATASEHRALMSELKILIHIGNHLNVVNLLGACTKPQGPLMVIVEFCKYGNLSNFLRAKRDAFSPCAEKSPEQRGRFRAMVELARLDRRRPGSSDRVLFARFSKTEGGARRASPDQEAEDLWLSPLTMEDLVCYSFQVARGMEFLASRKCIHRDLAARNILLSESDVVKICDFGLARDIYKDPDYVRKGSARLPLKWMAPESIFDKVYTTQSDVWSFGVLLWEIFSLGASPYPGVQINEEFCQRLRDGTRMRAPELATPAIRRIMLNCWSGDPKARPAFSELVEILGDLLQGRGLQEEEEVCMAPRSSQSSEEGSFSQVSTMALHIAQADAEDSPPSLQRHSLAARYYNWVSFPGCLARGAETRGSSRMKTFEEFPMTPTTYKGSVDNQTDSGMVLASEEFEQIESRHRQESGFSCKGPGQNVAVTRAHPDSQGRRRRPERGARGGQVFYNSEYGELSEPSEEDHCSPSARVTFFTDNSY
Serine/threonine-protein kinase Nek7 (Homo sapiens), sequence (Q8TDX7 whole entry, looked up): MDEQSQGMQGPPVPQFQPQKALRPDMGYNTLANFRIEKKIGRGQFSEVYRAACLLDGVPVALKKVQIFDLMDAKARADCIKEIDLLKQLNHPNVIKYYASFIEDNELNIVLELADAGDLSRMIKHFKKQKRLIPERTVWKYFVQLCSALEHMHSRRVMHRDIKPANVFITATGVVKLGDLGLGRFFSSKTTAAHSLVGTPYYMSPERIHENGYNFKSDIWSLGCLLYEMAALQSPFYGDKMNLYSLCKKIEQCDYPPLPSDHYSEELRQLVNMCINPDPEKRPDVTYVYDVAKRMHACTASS
Serine/threonine-protein kinase Nek6 (Homo sapiens), sequence (Q9HC98 whole entry): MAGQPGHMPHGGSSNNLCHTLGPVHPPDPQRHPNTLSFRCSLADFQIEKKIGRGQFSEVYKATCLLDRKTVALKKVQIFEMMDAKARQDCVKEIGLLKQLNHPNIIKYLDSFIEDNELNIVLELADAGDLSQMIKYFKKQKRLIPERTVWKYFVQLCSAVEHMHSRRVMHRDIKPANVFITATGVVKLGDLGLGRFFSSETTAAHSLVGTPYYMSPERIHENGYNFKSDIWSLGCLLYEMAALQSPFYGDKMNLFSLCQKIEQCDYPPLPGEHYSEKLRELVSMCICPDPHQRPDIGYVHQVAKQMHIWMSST
Macrophage colony-stimulating factor 1 receptor (Homo sapiens), sequence (P07333 whole entry): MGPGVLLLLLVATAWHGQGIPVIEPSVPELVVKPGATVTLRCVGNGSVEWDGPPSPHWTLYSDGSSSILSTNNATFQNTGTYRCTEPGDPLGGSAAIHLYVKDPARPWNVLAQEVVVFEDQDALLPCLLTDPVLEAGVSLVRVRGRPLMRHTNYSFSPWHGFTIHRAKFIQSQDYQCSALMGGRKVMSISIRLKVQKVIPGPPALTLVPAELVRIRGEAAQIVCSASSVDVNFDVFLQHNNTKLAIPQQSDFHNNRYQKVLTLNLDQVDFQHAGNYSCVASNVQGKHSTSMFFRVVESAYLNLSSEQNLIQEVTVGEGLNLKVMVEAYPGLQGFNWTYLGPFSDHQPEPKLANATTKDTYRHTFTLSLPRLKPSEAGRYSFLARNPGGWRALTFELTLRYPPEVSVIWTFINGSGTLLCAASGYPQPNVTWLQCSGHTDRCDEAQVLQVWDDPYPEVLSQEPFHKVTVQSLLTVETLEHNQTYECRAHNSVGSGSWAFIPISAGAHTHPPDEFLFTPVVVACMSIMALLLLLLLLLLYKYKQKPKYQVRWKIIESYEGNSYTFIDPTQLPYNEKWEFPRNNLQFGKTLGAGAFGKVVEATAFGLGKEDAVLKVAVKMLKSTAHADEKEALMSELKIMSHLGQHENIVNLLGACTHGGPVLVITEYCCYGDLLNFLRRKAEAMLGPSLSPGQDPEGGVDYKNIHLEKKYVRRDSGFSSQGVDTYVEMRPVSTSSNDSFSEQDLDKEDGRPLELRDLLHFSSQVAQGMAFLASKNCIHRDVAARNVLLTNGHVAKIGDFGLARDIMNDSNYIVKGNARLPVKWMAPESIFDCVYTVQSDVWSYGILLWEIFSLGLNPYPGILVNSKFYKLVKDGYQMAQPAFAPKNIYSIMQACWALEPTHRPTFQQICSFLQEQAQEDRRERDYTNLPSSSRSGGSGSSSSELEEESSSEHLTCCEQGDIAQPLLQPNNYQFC
Serine/threonine-protein kinase PLK1 (Homo sapiens), sequence (P53350 whole entry): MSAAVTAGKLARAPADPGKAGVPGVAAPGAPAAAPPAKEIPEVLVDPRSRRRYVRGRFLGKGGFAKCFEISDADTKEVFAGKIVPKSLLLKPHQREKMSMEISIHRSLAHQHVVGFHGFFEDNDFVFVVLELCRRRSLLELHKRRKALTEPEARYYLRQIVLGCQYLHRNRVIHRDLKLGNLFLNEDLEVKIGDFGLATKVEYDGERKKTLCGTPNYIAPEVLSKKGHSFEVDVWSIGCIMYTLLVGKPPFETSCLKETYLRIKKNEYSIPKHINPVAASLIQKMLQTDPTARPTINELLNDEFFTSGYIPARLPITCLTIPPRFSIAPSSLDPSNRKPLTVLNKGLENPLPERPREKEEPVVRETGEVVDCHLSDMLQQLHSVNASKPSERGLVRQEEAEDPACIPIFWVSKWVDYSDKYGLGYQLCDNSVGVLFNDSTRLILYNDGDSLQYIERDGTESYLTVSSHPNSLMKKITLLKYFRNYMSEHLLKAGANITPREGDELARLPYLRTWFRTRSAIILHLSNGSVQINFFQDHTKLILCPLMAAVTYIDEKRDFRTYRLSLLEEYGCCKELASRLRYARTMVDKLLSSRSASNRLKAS

## CNC(=O)c1cc(-c2ccc(F)cc2)cc(-c2ccc(S(=O)(=O)N3CCCC3)cc2)c1N
[1]
  inhibition: 3.73%
[2]
  inhibition: 1.09%
[3]
  inhibition: 2.25%
[4]
  inhibition: 4.19%
[5]
  inhibition: 2.55%
[6]
  inhibition: 3.41%
[7]
  inhibition: 2.7%
[8]
  inhibition: 3.41%
[9]
  inhibition: 7.48%
[10]
  inhibition: 5.37%
[11]
  inhibition: 7.69%
[12]
  inhibition: 2.97%
[13]
  inhibition: 3.38%
[14]
  inhibition: 4.67%
[15]
  inhibition: 5.93%
[16]
  inhibition: 0.74%
[17]
  inhibition: 2.49%
[18]
  inhibition: 0.47%
[19]
  inhibition: 1.28%
[20]
  inhibition: 1.22%
